Experimental findings from the supplement of paper PMC10338343 are described below.

± gives the standard deviation.

This experiment deals with MILI (PIWIL2) piRISC loaded with piRNA #1 (26 nt). The experiment is described as follows: pre-steady-state target cleavage rate (min^-1); guide: piRNA #1 5'p-UGAGGUAGUAGGUUGUAUAGUAUCCA; MIWI and MILI are mouse PIWI proteins and EfPiwi is from a freshwater sponge; tags in brackets are library labels; higher = faster piRNA-guided slicing of the target. Conditions: auxiliary factor: 500 nM mouse GTSF1. The essentials: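 Cleave-'n-Seq reactions paired 0.1 nM transcribed, DNA-blocked target RNA library with 1 nM active affinity-purified piRISC holding one synthetic guide, plus or minus 500 nM GTSF1 partner protein, in HEPES–potassium acetate buffer at 33 °C for 0–8 or 0–960 min. After sequencing of uncleaved targets and normalisation to depth and weakly complementary targets, the pre-steady-state cleavage rate was taken from a burst-and-steady-state fit. Three trials were pooled, and k3 was capped at 0.0001 min^-1.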
With GGAGACCUUAGUAUAGAACCUACUACCUCA, the “pre-steady-state target cleavage rate” value amounted to 0.0876 ± 0.013.

As to GGAGAGGAUACUAUACAUGGUACUACCUCA, the “pre-steady-state target cleavage rate” value turned out to be 0.00387 ± 0.0028.

Regarding GGAGACCUAUGAAUACAUCCUACUACCACA, the “pre-steady-state target cleavage rate” value is 0.0133 ± 0.0041.

In the case of GGAGAGGAUACUAUACUACCUACAACCUCA, the “pre-steady-state target cleavage rate” value came out at 0.102 ± 0.0092.

On to GGAGACCAUACAAUACAACCUAGUACCUCA, for which the “pre-steady-state target cleavage rate” value came to 0.0587 ± 0.011.

For GGAGACCUAACUAUACAAGCUACUUCCUCA, the “pre-steady-state target cleavage rate” value is 0.144 ± 0.024.

Consider GGAGACGAUACAAUACAACGUACUACCUCA, for which the “pre-steady-state target cleavage rate” value worked out at 0.0185 ± 0.0029.

For the sequence GGAGACCUUACUAUACUACGUACUACCUCA, the “pre-steady-state target cleavage rate” value stood at 0.0307 ± 0.0046.

Regarding GGAGACCUAACUAUACAACCUACUAACCUCA, the “pre-steady-state target cleavage rate” value stood at 0.187 ± 0.028.

Regarding GGAGACCUAUCUAUUCUACCUACUACCUCA, the “pre-steady-state target cleavage rate” value came out at 0.0569 ± 0.0086.

Regarding GGAGACCUAUGUAUACAUGCUACUACCUCA, the “pre-steady-state target cleavage rate” value was found to be 0.0469 ± 0.007.

Consider GGAGACCUUACUAUACAACCUAGCUACCUCA, for which the “pre-steady-state target cleavage rate” value was found to be 0.0317 ± 0.0069.

Take GGAGACCUAUGAUAUGAACCACUACCUCA: the “pre-steady-state target cleavage rate” value is less than 0.0001.

Take GGAGACCUAUGUAUACUUGCUACUACCUCA: the “pre-steady-state target cleavage rate” value came to 0.00505 ± 0.0014.

Turning to GGAGACCUAUGAUUACAACCUACUACCUA, the “pre-steady-state target cleavage rate” value came to 0.00393 ± 0.0024.

For GGAGACCUAACAAUACAACCUACUACCUCA, the “pre-steady-state target cleavage rate” value amounted to 0.0822 ± 0.019.

GGAGACCUAUGAUAUCAACCUACACCUCA: the “pre-steady-state target cleavage rate” value is less than 0.0001.

Turning to GGAGACCUAUGAUAUCCAACCUACUACCUCA, the “pre-steady-state target cleavage rate” value came out at 0.0112 ± 0.0022.

For GGAGACCAUACUAUACUACCUACAACCUCA, the “pre-steady-state target cleavage rate” value was found to be 0.185 ± 0.023.

Regarding GGAGACCUAUGAUUACAACCUACUAGCCUCA, the “pre-steady-state target cleavage rate” value came out at 0.00776 ± 0.0028.

In the case of GGAGACCUAUGUAUACAACCUACUACCUUCA, the “pre-steady-state target cleavage rate” value was found to be 0.0648 ± 0.0099.

For GGAGACGAUAGUAUACAACCUUCUACCUCA, the “pre-steady-state target cleavage rate” value was determined as 0.00961 ± 0.003.

Consider GGAGACCUAACUAUACAACCUACUAUCCUCA, for which the “pre-steady-state target cleavage rate” value turned out to be 0.177 ± 0.047.

Turning to GGAGACCAUACAAUACAACCUACUUCCUCA, the “pre-steady-state target cleavage rate” value stood at 0.125 ± 0.016.

As to GGAGACCUAACUAUACAACCUAUCUACCUCA, the “pre-steady-state target cleavage rate” value was 0.11 ± 0.024.

On to GGAGACGAUACUAUACAUCCUACUACCACA, for which the “pre-steady-state target cleavage rate” value came to 0.334 ± 0.021.

GGAGACCUAUGAUAUGUUGCUACUCCCUCA: the “pre-steady-state target cleavage rate” value was less than 0.0001.

Take GGAGACCUUACUAUUGAACCUACUACCUCA: the “pre-steady-state target cleavage rate” value is 0.137 ± 0.013.

On to GGAGACCUAUGAUAUGUACCUACUACCUGA, for which the “pre-steady-state target cleavage rate” value is less than 0.0001.

As for GGAGACCUAUGAAUACAACCUACUUCCUCA, the “pre-steady-state target cleavage rate” value was determined as 0.00371 ± 0.0019.

For GGAGACCUUACUAUACAACCUACUCCUCA, the “pre-steady-state target cleavage rate” value came out at 0.00492 ± 0.0027.

For GGAGACCAUACUAAACAUCCUACUACCUCA, the “pre-steady-state target cleavage rate” value worked out at 0.272 ± 0.022.

Turning to GGAGACCUAUGAUAUGAACCUACUAUCUCA, the “pre-steady-state target cleavage rate” value is less than 0.0001.

GGAGACCUAUCUAAAGAACCUACUACCUCA: the “pre-steady-state target cleavage rate” value was determined as 0.0183 ± 0.0054.

For GGAGACCUAUGUAUACAACCUACAACCUGA, the “pre-steady-state target cleavage rate” value turned out to be 0.0031 ± 0.0024.

As for GGAGACCUAUCUAUACUUGCUACUACCUCA, the “pre-steady-state target cleavage rate” value was 0.0151 ± 0.0031.

As to GGAGACCUAUCUAUACAACCUACUACCACA, the “pre-steady-state target cleavage rate” value stood at 0.136 ± 0.019.

GGAGACCUUACUAAACAACCUACUACCACA: the “pre-steady-state target cleavage rate” value was 0.128 ± 0.017.

For the sequence GGAGACCUAACUAUACAACCUACAUGCUCA, the “pre-steady-state target cleavage rate” value turned out to be 0.0479 ± 0.022.

As to GGAGACCUAUGUAUACAACCUACUACCGUCA, the “pre-steady-state target cleavage rate” value came out at 0.0528 ± 0.0094.
